Screening data deposited in PubChem by several laboratories.
Yeast superoxide – reduction of superoxide in aged yeast, primary screen, HTS; S. cerevisiae aged cells, superoxide DHE fluorescence; hits give low values; superoxide response (% of plate mean), % at 10 µM; 330,000 compounds, 0.18% hits; AID 2690, 2010;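 active means superoxide response under a set limit, about three screen SD below normal, cut at about 65% in these data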;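 further: yeast aged for seven days with compound at 30 °C before DHE staining; 100% = average MFI of all compound-treated wells on the plate with controls excluded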
tim10-1 inh – growth inhibitors of tim10-1 mutant yeast, primary screen, luminescence, uHTS; S. cerevisiae tim10-1 ts strain growth, BacTiter-Glo, 24 h; 330,000 compounds, 2.2% hits; AID 463190, 2010; inhibition, % at 20 µM;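 active means inhibition of at least 40%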;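 further: mutant grown at 25 °C; 0% = DMSO wells with yeast and 100% = wells holding no yeast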
NLRP3 yeast inh – NALP3 inflammasome inhibitors in reconstituted yeast, primary screen, luminescence, uHTS; AID 2825, 2010; inhibition, % at 10 µM; Yeast reconstituted NLRP3/ASC/caspase-1, beta-gal luminescence, 24 h; 330,000 compounds, 0.39% hits;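 active means inhibition of 50% or more; inactive means inhibition below 50%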;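 further: plate controls were induced DMSO wells for no effect and uninduced yeast grown without galactose for full effect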
TIM10 inh – growth inhibitors of isogenic TIM10 control yeast, primary screen, counter-screen for tim10-1 yeast inhibitor project, luminescence, uHTS; S. cerevisiae TIM10 strain growth, BacTiter-Glo luminescence, 24 h; inhibition, % at 10 µM; 330,000 compounds, 1.4% hits;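 active means inhibition of 40% or more at the single tested concentration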;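 further: wild-type TIM10 isogenic control strain grown at permissive 25 °C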
tim23-1 inh – growth inhibitors of tim23-1 mutant yeast, primary screen, luminescence, uHTS; 330,000 compounds, 1.3% hits; S. cerevisiae tim23-1 growth, BacTiter-Glo luminescence, 24 h; AID 463212, 2010; inhibition, % at 20 µM;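 active means growth inhibition of the mutant yeast at or above 50%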;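 further: temperature-sensitive mutant grown at 25 °C; plate controls were DMSO-treated mutant yeast for no effect and medium wells lacking yeast for full effect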
tim10-1 conf – growth inhibitors of tim10-1 mutant yeast, confirmation, single concentration, luminescence, S. cerevisiae; shares compounds with tim10-1 inh; S. cerevisiae tim10-1 ts strain growth, BacTiter-Glo, 24 h; inhibition, % at 20 µM; 7,400 compounds, 56% hits; AID 463213, 2010;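 active means inhibition of yeast growth at or above a set limit in either of two repeat tests at 20 µM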;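 further: tim10-1 mutant grown at permissive 25 °C to find synthetic lethal compounds; 0% = DMSO yeast wells and 100% = medium wells without yeast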
The depositor's hits bear a star; nt = no result shown; ! = not active in a repeat. Compounds with a hit are over-represented: about 3.8% of the library has one in this group of screens.

SMILES	Yeast superoxide	tim10-1 inh	NLRP3 yeast inh	TIM10 inh	tim23-1 inh	tim10-1 conf
c1cnc2ccc3ncccc3c2c1	90.9	6.7	4.3	-9.0	-7.4	nt
COc1ccc(-c2cn3nc(C)c(C)nc3n2)cc1OC	99.5	9.0	2.1	4.0	5.3	nt
Cc1ccc(S(=O)(=O)NCC(=O)NCC2CCCCC2)cc1C	110.1	-2.6	9.5	17.2	14.3	nt
Cc1[nH]c2ccccc2c1NC(=O)CN1CCN(c2cccc(C(F)(F)F)c2)CC1	101.3	24.5	10.0	21.0	5.6	nt
CCOC(=O)N1CCN(Cc2cc(Cl)c3cccnc3c2O)CC1	102.7	46.8*	35.6	-7.9	44.0	12.3
O=C(Nc1cc(Cl)cc(Cl)c1)C(NCC1CCCO1)c1ccccc1 (stereo unspecified)	71.0	44.7*	10.4	23.4	35.6	26.3
Cc1[nH]c2ccccc2c1C(O)CN1CCN(c2cccc(C(F)(F)F)c2)CC1 (stereo unspecified)	95.3	54.6*	-6.0	25.8	-3.2	48.3*
O=C(Nc1ccc(Br)cc1)c1cccc2c1C(=O)N(C1CCCCC1)C2	103.0	55.0*	-1.1	-2.0	40.5	9.4
CCCCc1ccc(NC(=S)Nc2ccc(Nc3ccc(OC)cc3)cc2)cc1	109.8	45.2*	35.2	19.7	33.7	35.4*
Cc1c(C(=O)N2CCc3ccccc3C2)sc2nc(-c3ccccc3)cn12	105.4	51.4*	15.1	35.7	41.3	34.8*
CC(C)c1ccc(S(=O)(=O)N2CCN(CC(=O)Nc3ccc4c(c3)OCO4)CC2)cc1	90.6	52.1*	1.5	20.0	34.8	40.5*
C/C(=C\c1ccccc1)C1Nc2cccc3cccc(c23)N1	78.6	24.0	14.1	-0.5	25.5	nt
Cc1ccc(C)c(NC(=O)C2CC(O)CN2C(=O)Oc2ccccc2)c1 (stereo unspecified)	92.5	-6.2	7.1	-1.3	8.5	nt
CCOC(=O)C1CN(S(=O)(=O)c2cccc(C(F)(F)F)c2)c2cc(CC(=O)OC)ccc2O1 (stereo unspecified)	80.3	46.5*	10.1	7.0	18.5	24.8
CCOc1cc(N2CCOCC2)c(OCC)cc1NC(=O)c1ccc(OC(C)C)cc1	110.0	14.5	2.2	16.8	11.5	nt
Cc1nn2c(c1-c1ccc(Cl)cc1)N=C(c1ccco1)CC2c1ccccc1 (stereo unspecified)	93.4	41.9*	4.4	39.3	37.7	33.7*
Cc1nn2c(N3CCN(C(=O)c4ccco4)CC3)cc(C(C)(C)C)nc2c1-c1ccccc1	106.9	49.5*	26.0	22.3	43.7	25.8
COC(=O)CC1C(=O)NC2CCCCC2N1C(=O)CCl (stereo unspecified)	100.6	-0.4	19.2	7.0	9.3	nt
O=C1NC(=O)/C(=C\c2ccccc2Oc2ccc(F)c(F)c2)S1	106.0	44.9*	-83.0	19.2	28.4	32.4*
N#CCC(=O)Nc1ccc(C(=O)Nc2cccnc2)cc1	74.0	-7.6	13.0	-4.2	17.1	nt
CCOc1ccc(NC(=O)CSCc2cnn(-c3ccccc3)c2-n2cccc2)cc1	95.0	43.9*	7.7	14.1	29.0	30.1*
Cc1ccc(CS(=O)(=O)c2ccc(C(=O)N3CCN(c4ccccn4)CC3)cc2[N+](=O)[O-])cc1	115.8	46.6*	22.1	14.6	32.6	23.6
COc1cccc(-n2cc(-c3ccc(F)cc3)[nH]c2=S)c1	93.3	46.0*	21.6	26.4	48.2	14.0
Cc1ccc(NC(=S)N(C)C(c2ccccc2)c2ccccc2)cc1C	101.8	10.5	14.6	6.0	17.2	nt
Cc1ccnc(N2C3CCC2CC(O)(c2ccccc2)C3)n1 (stereo unspecified)	93.1	14.8	21.0	3.2	2.3	nt
COc1ccc(NC(C)(C)c2nnnn2-c2c(C)cccc2C)cc1	106.7	40.0*	-8.7	22.5	38.1	32.2*
CN(C)CCCN(C(=O)c1cc2cc([N+](=O)[O-])ccc2s1)c1nc2cc3c(cc2s1)OCCO3	94.2	79.0*	17.3	29.9	8.8	26.9*
Cc1ccc(-c2csc3ncnc(Nc4ccc(N5CCOCC5)cc4)c23)cc1	88.8	40.0*	13.8	29.1	43.4	36.4*
